# IMPase Li cell – cell-permeable IMPase inhibitors with lithium potentiation. CHO-M1 cells, IP1 TR-FRET (IP-One), carbachol + lithium. Potency, µM (doses to about 59.4 µM), for inactives: top-dose activity, negative = IMPase inhibition, hits mostly inhibitors. 0.35% of 210,000 active. AID 1457;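 note: IP1 builds up when IMPase is blocked and the TR-FRET signal falls; plate controls were basal vehicle for no effect and high inhibitor control for full effect; nearly all actives have a fitted effect of over 50% in size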
#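 CHO cells stably expressing M1 receptor (2000/well) were cultured 16–30 h, then exposed to compounds with a small lithium addition for 30 min at 37C. IP1 was measured by TR-FRET competition; AC50 from Hill fits.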
# HPGD block – blocks human HPGD enzyme activity; Potency, µM, for inactives: top-dose activity change, negative = inhibition, hits mostly inhibitors; P15428; AID 894; 4.3% of 150,000 active; purified HPGD, NADH fluorescence kinetic, PGE2 substrate; active = well fitted inhibition curve with a large enough effect, not every such curve was filed as active; inconclusive = small, poorly fitted or top-dose-only effect, or another doubt; inactive = no such curve, though single readings can be large or run the other way
# Target sequence (P15428 whole entry, looked up): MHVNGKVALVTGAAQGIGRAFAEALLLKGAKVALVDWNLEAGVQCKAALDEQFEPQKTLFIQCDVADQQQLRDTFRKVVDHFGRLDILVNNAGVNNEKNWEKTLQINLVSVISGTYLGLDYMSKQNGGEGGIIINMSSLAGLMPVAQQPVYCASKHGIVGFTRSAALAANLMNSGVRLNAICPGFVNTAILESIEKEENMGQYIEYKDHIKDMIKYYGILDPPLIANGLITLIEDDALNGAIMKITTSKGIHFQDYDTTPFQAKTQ
#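 20 nM HPGD preincubated 15 min at room temperature with compound in 50 mM Tris-HCl pH 8, 0.01% Tween 20. Started with 1 mM NAD+ and 30 uM prostaglandin E2; NADH fluorescence (360/450 nm) read 5 times over 30-s intervals, last minus first.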
# ALDH1A1 inh – inhibitors of human aldehyde dehydrogenase 1A1. 7.3% of 220,000 active. Purified ALDH1A1, NADH fluorescence, propionaldehyde substrate. P00352. Potency, µM (highest dose often 75.3 µM), for the others: at the top dose activity, negative = inhibition, hits mostly inhibitors; active = well fitted inhibition curve with a large enough effect, not every such curve was filed as active; inconclusive = small, poorly fitted or top-dose-only effect, or another doubt; inactive = no such curve, though single readings can be large or run the other way;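 note: plate controls were no enzyme wells and a reference inhibitor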
# Target sequence (P00352 whole entry, looked up): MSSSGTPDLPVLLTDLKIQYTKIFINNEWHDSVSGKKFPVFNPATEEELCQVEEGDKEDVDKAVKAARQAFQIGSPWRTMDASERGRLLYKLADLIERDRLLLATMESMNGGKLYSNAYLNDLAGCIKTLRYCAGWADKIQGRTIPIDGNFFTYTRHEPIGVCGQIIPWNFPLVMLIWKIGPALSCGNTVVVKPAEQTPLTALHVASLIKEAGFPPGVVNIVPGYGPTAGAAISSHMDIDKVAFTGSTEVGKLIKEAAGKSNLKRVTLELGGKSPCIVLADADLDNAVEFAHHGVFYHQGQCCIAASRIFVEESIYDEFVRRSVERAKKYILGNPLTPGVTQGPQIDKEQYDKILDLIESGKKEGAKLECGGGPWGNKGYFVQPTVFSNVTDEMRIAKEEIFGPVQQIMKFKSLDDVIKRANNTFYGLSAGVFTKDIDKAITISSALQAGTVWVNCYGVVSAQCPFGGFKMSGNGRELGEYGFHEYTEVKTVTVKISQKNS
# Lamin A splicing – modulators of lamin A splicing. HeLa LMNA splicing GFP/RFP minigene ratio, 48 h. Potency, µM (series often up to 46.1 µM), for the others: top-dose ratio change, negative = inhibition, actives largely listed as inhibitors. 0.01% of 200,000 active; active = well fitted inhibition curve with a large enough effect in the signal ratio, with a control signal flat, not every such curve was filed as active; inconclusive = small, poorly fitted or top-dose-only effect, or effect the other way, or a change in a side signal; the % refers to the signal ratio
#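 S3 HeLa cells stably expressing lamin A-EGFP splicing minigene plus DsRed2, 600 cells/well, 48 h compound exposure at 37C. Laser-scanning cytometry; analysed as GFP (500-530 nm)/RFP (575-640 nm) total intensity ratio; 0.5% DMSO vehicle.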
# Luc counter – blocks Kinase-Glo luciferase, a counter-screen artifact; Q27757; Kinase-Glo luciferase, ATP luminescence, 8 min; Potency, µM (series often up to 38.3 µM), inactives show top-dose activity change, negative = inhibition, hits mostly inhibitors; 0.28% of 200,000 active; note: nearly all actives have a fitted effect of over 60% in size
#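 Light output from Kinase-Glo luciferase with luciferin and 10 uM ATP in 50 mM imidazole pH 7.2, KCl, MgCl2, Tween 20, BSA; compound pin-delivered, 8-min ambient incubation, then luminescence read.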
# * = called active by the depositor; u = inconclusive; x = no result shown; [ ] = another dose, or the depositor's remark. An excerpt weighted towards active compounds, which were near 9% of everything screened. Unless noted, calls come from the whole dose curve; as a rule, active = well fitted curve in the direction sought with a large enough effect; inconclusive = small, poorly fitted or top-dose-only effect, or another doubt; inactive = no such curve, though single readings can be large; an effect the other way counts as inactive or inconclusive. Unless noted, % is set by controls: 0 for no effect and ±100 for the full control effect; potency is the fitted concentration of half-maximal effect.
SMILES,IMPase Li cell,HPGD block,ALDH1A1 inh,Lamin A splicing,Luc counter
O=C1CC(N(O)C2CC(=O)N(Cc3ccccc3)C2=O)C(=O)N1Cc1ccccc1 (stereo not drawn),6.1%[38.3 µM],31.6µM*,7.08µM*,8.3%,-2.2%
Cc1cccc(Nc2nc(N)nc(CN3CCN(c4ccccc4)CC3)n2)c1,1.8%[38.3 µM],-3.8%,-14.1%,4.7%,-4.1%
COc1cccc(OCC(=O)Nc2ccccc2-c2ccccc2)c1,18.6%,x,20µM*,x,-0.6%
Cc1nn(Cc2ccc(F)cc2)c(C)c1NC(=O)CCCn1nc([N+](=O)[O-])cc1C,2.1%,x,4.4%,4.6%[46 µM],2.5%
O=C(Oc1ccc(Br)cc1C(=S)N1CCCC1)c1ccccc1F,-3.2%,25.1µM*,11.2µM*,u,-1.1%
COc1ccc(C(=O)NC(=S)Nc2nc(C)c(C(=O)N(C)C)s2)cc1,8.5%[38.3 µM],-15.5%,u,-0.9%,-4.2%
O=C(CCS(=O)(=O)c1cccc2nonc12)N1CCOCC1,9.5%[38.3 µM],0.9%,u,-3.4%,0.1%
O=C(CSc1nc2nn(-c3ccccc3)c(=O)c-2c2n1CCCCC2)NCCc1ccccc1,21.9%,x,-3.6%,-4.4%[46 µM],0.6%
Cc1ccc(NC(=O)Cn2c(=O)cnc3ccccc32)cc1S(=O)(=O)N(C)C,8.1%,-13.3%,14.1µM*,u,2.5%
O=C(NC(NC(=S)Nc1cc(Cl)ccc1Cl)C(Cl)(Cl)Cl)c1ccco1 (stereo not drawn),9.1%[38.3 µM],-22.0%,8.91µM*,u,1.8%
COc1ccc(/C=N/NC(=O)CCn2cnc(-c3ccccc3)c2-c2ccccc2)cc1OC,9.0%,-6.7%,28.2µM*,u,-3.7%
O=C(Cc1cccs1)N/N=C/C=C/c1ccco1,7.6%,u,3.98µM*,1.6%,-0.6%
COc1cccc(NC(=O)c2ccc(NC(=O)C(C)C)cc2)c1,0.0%,x,1.8%,x,x
COc1cccc(CCc2nnc(CCC(=O)N3CCN(Cc4ccccn4)CC3)o2)c1,1.7%,x,8.91µM*,x,x
Cc1csc(NC(=O)c2cc3c(s2)CCCCC3)n1,35.4%[38.3 µM],25.1µM*,u,u,u
CCCCN1C=CC(=C2C(=O)c3ccccc3C2=O)C=C1,-22.3%,x,2.82µM*,x,1.12µM*
O=C(CCC(=O)N1Cc2ccccc2Oc2ncccc21)NCc1cccc(Cl)c1,x,x,x,-3.1%[46 µM],x
C[Si](C)(C)Cl,7.5%,-6.5%,22.4µM*,x,x
O=C(NCc1ccccc1Cl)C1CCN(C(=O)N2CCOc3ccccc32)CC1,x,x,x,6.4%[46 µM],x
CN(C)c1ccc(/C=C/c2cc[n+]([O-])cc2)cc1,0.3%[38.3 µM],-14.0%,0.2%,11.5%,-2.4%
O=C(c1ccccc1F)N1CCN(c2ccc([N+](=O)[O-])c(N3CCOCC3)c2)CC1,-3.6%,x,0.708µM*,x,-4.9%
NC(=O)N1CCC2(CC1)NC(=O)N(c1ccccc1)N2,-9.8%,x,3.55µM*,27.1%[46 µM],0.4%
COc1ccc(-c2cc(=O)c3c(O)cc(O[C@H]4OC(COC5OC(C)C(O)C(O)[C@H]5O)C(O)C(O)C4O)cc3o2)cc1O (stereo partly drawn),-3.2%,-18.7%,u,x,-7.5%
[O-]/[N+](=C\c1ccncc1)c1ccc(Br)cc1,-2.1%,u,1.12µM*,-0.4%,-3.2%
O=C(CSc1n[nH]c(-c2cccnc2)n1)OC1CCCCC1,5.2%,x,4.4%,x,0.2%
SMILES,IMPase Li cell,HPGD block,ALDH1A1 inh,Lamin A splicing,Luc counter
CCOC(=O)c1sc(Nc2ccccc2)nc1C,34.5%[38.3 µM],u,-11.0%,31.4%,-3.0%
Oc1c(N=NC(=S)Nc2ccccc2F)c2ccccc2n1Cc1ccc(Cl)cc1,-5.0%,x,10µM*,u,-2.0%
COc1cccc(-c2nc(NC3CC3)c3ccccc3n2)c1,16.1%,x,u,u,x
O=C(NCc1cccs1)c1ccccc1F,-3.3%,20µM*,-1.8%,8.0%,-1.7%
COc1ccccc1CNC(=O)c1cnn2c(C)c(Cc3ccc(F)cc3)c(C)nc12,x,x,x,-2.1%[46 µM],x
S=c1[nH]nc(C2CCCCC2)n1Cc1ccccc1,-1.2%,x,u,u,-4.7%
CCOc1ccccc1/C=N/NC(=O)c1cccc(S(=O)(=O)N(CC)CC)c1,9.4%,x,u,x,0.2%
CCCc1nc(SCC(=O)N2c3ccccc3CC2C)c2c(C)c(C)sc2n1 (stereo not drawn),-3.0%[38.3 µM],-12.6%,1.6%,u,-2.2%
NC1(C(=O)O)C[C@H](C(=O)O)[C@H](C(=O)O)C1 (stereo partly drawn),-1.5%,2.4%,-2.3%,x,-2.3%
COc1cccc(C(=O)/C=C/Nc2ccc(S(=O)(=O)Nc3onc(C)c3C)cc2)c1,14.8%,u,u,-3.3%,-0.3%
N#Cc1ccccc1CSc1nnc2ccc3ccccc3n12,x,x,x,3.9%[46 µM],x
Cc1ccc(NC(=O)CCn2cnc3ccccc3c2=O)cc1Cl,2.5%,-2.5%,0.3%,-7.2%,0.3%
COc1ccc(/C=N/N(C)c2cc(=O)n(C)c(=O)[nH]2)cc1OC,6.9%,x,5.4%,4.9%[46 µM],-2.9%
Cc1nn(C)c(C)c1NC(=O)c1ccnn1C,-7.9%[38.3 µM],-7.2%,17.8µM*,10.8%,-0.1%
O=C(NCc1ccco1)C12CN(Cc3ccccc3)CC1C(c1ccc([N+](=O)[O-])cc1)=NO2 (stereo not drawn),8.6%[38.3 µM],-12.8%,3.98µM*,4.4%,2.6%
COCCn1c(=NC(=O)c2nc3ccccc3s2)sc2cc(S(C)(=O)=O)ccc21,22.4µM*,u,u,-16.9%,0.2%
CC(C)C1OC2c3cccc4cccc(c34)C2N1c1ccccc1 (stereo not drawn),0.7%,-6.5%,25.1µM*,-10.8%,2.9%
CCn1c(SCC(=O)N/N=C/c2ccc(C)o2)nnc1-c1ccccc1,8.8%,u,11.2µM*,-1.9%,6.2%
CC(C)(C)C(=O)Nc1ccc(-c2csnn2)cc1,x,x,5.0%,u,x
O=C(CSc1nnc(SCc2ccc(Cl)cc2)s1)c1ccc2c(c1)OCO2,3.8%,-12.1%,2.24µM*,u,2.8%
CC(C)NC(=O)CSc1nnc(-c2ccc(F)cc2)c2ccccc12,-10.9%,x,-7.8%,x,0.8%
Cc1ccc(-c2noc(C3CCCN(C(=O)c4ccccc4)C3)n2)o1 (stereo not drawn),7.0%[38.3 µM],0.1%,14.1µM*,-9.9%,-4.9%
O=C(NCc1ccccc1)C1(c2ccccc2)CCN(S(=O)(=O)c2ccccc2)CC1,20.0%[38.3 µM],-13.4%,8.91µM*,1.9%,-4.4%
Cc1ccc([N+](=O)[O-])cc1-c1[nH]c(-c2ccc(O)c(O)c2)nc1-c1ccccc1,32.9%[38.3 µM],0.8%,22.4µM*,u,-1.7%
CCN(CC)C(=O)c1sc(N2C(=O)Nc3ccccc3N2O)c(C(=O)OC)c1C,6.0%,x,0.2%,x,-5.0%
CC1(C(=O)OCC(=O)N2c3ccccc3Sc3ccccc32)CC1(Cl)Cl (stereo not drawn),13.9%,-9.0%,-1.0%,u,1.8%
O=C(COc1ccc(S(=O)(=O)N2CCCC2)cc1Cl)NCc1ccc2c(c1)OCO2,33.9%[38.3 µM],-16.0%,5.01µM*,-13.0%,3.1%
O=C(CSCc1ccc([N+](=O)[O-])cc1)NC1CC1,-0.1%,0.3%,5.7%,-0.6%,1.1%
COc1cccc2cc(C(=O)OC3CCN(C)CC3)c(=O)oc12,0.9%,-4.4%,-5.2%,-3.6%,0.5%
